Laboratory results reported in PubChem BioAssay AID485347 (National Center for Advancing Translational Sciences (NCATS), 2010).
About 1,200 (0.35%) of roughly 340,000 compounds were called active.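 How the source made its calls: active means potentiation over 3 SD above the plate norm (cut at about 30% in these data); inactive means the rest.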 Many of the other results were omitted from the sample, so actives are more common in it than they were.

Molecular target: D(2) dopamine receptor (Homo sapiens) (UniProt P14416)
Experiment: HTS Assay for Positive Allosteric Modulators of the Human D2 Dopamine Receptor: Primary Screen for Potentiators; further: 0% is about no effect
Conditions: HEK293 T-REx D2, calcium flux, EC20 dopamine potentiation; at 10 µM; hits give high values
Description: NIH Chemical Genomics Center [NCGC] NIH Molecular Libraries Probe Centers Network [MLPCN] MLPCN Grant: NS064831-01 Assay Submitter (PI): David Sibley Dopamine receptors (DARs) are involved in the etiology and/or therapy of a number of neuropsychiatric and endocrine disorders. For instance, all receptor-based antiparkinsonian drugs work via stimulating the D2 DAR subtype whereas all FDA-approved antipsychotic agents are antagonists of this receptor. […] There are three different types of allosteric modulators that we are seeking, two of which will stimulate or augment receptor signaling, allosteric agonists and potentiators, while the third, allosteric antagonists, will attenuate receptor signaling. The present primary screening assay measures compound potentiation of an EC20 dopamine response by tracking calcium flux in a […], inducible Hek293 Trex D2 cell line.
Freshly passaged cells are plated in 1536 well black, clear bottom plates at a density of 4000 cells/well in 3 ul of complete media containing 1x tetracycline inducer. After an overnight incubation at 30 C in 5% CO2, cells are loaded with 2 ul of the no wash Calcium Assay Kit (ABD Bioquest) and incubated at room temperature for 30 to 90 minutes. A 10 cycle (1 second/cycle) baseline measurement is taken and then the FDSS online 1536 pintool delivers 23 nl of compound library (as well as dopamine controls) to the plate. The plate is measured for kinetically at 1 cycle/sec for 180 seconds and is considered to be the agonist portion of the assay (eg, compounds which activate a positive calcium response during this portion are flagged as potential agonists). Following the 180 second read, 1 ul of an EC20 of dopamine is delivered by an onboard pipette head. Measurements are taken kinetically for an additional 180 seconds.

D(2) dopamine receptor (Homo sapiens), sequence (P14416 whole entry, looked up): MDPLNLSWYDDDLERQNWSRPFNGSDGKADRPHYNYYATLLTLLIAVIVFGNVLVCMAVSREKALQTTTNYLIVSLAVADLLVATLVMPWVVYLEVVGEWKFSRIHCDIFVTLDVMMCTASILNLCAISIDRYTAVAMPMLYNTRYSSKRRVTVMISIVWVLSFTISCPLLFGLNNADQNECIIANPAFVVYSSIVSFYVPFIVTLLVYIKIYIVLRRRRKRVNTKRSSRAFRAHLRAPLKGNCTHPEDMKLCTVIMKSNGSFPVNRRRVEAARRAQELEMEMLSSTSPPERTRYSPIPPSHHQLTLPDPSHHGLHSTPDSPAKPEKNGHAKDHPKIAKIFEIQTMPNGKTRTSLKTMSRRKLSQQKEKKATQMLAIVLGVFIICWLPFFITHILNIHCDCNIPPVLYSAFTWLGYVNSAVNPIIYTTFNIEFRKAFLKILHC

Row | Structure (SMILES) | potentiation
1 | CSc1ccc(CCNC(=O)c2ccc3c(c2)nc2n3CCOC2)cc1 | 8.52% (inactive)
2 | CCC(C)n1[nH]c(=O)cc1N (stereo not drawn) | 2.87% (inactive)
3 | COc1cccc(CNC(=O)c2ccc3c(Cl)c4c(nc3c2)CCCC4)c1 | -3.62% (inactive)
4 | Cc1cccc(NC(c2cccc(F)c2)c2ccc3ccc(C)nc3c2O)n1 (stereo not drawn) | 0.98% (inactive)
5 | Cc1ccc(N2CCN(C(=O)CCc3c(C)nc4c(c3C)c(=O)n(C)c(=O)n4C)CC2)c(C)c1 | -0.454% (inactive)
6 | CCOc1ccccc1C1CC(c2ccccc2)Nc2nc(N)nn21 (stereo not drawn) | 14.5% (inactive)
7 | COc1cc(OC)cc(C(=O)Nc2cc3nn(-c4ccccc4)nc3cc2Cl)c1 | 29.9% (inactive)
8 | CCN(c1ccccc1)S(=O)(=O)c1cc(C(=O)NCc2ccccn2)ccc1C | -2.26% (inactive)
9 | CC1CC(C)CN(CCCNC(=O)c2csc3c2CCCCC3)C1 (stereo not drawn) | 30.4% (active)
10 | COc1ccc(CNC(=O)COC(=O)/C=C/c2ccc(S(=O)(=O)N3CCOCC3)cc2)cc1 | 33.3% (active)
11 | Cc1cc(C)cc(-n2c(SCC(=O)NCC3CCCO3)nc3c([nH]c4ccccc43)c2=O)c1 (stereo not drawn) | -6.86% (inactive)
12 | COc1ccc(C2=NOC(C(=O)NCc3ccco3)C2)cc1OC (stereo not drawn) | 32.1% (active)
13 | CC(=O)NCCC(=O)Nc1cc(S(=O)(=O)N2CCCCC2)ccc1Oc1cccc(C)c1 | -0.184% (inactive)
14 | O=C(CCNC(=O)c1ccc(Br)cc1)NCCCc1ccccc1 | 33% (active)
15 | Cc1ccc(NC(=O)CSc2nc3c([nH]c4ccccc43)c(=O)n2-c2ccccc2)cc1Cl | 0.276% (inactive)
16 | CC(=O)Nc1ccc(S(=O)(=O)Nc2cccc(NC(=O)C(C)(C)C)c2)cc1 | 0.479% (inactive)
17 | CCN(CC(=O)Nc1ccccc1OC)C(=O)CC1CC2CCC1C2 (stereo not drawn) | 5.39% (inactive)
18 | O=C(Nc1ccc(-c2nnc(-c3ccccc3)o2)cc1)C1CCCO1 (stereo not drawn) | 15.5% (inactive)
19 | COc1ccc(C(=O)OCC(=O)N2CC(=O)Nc3ccccc32)cc1Br | -9.38% (inactive)
20 | COc1cccc(CSc2nc3nc(C)cc(C)n3n2)c1 | -5.34% (inactive)
21 | Cc1nnc(NCc2ccccc2)c2c1nnn2Cc1ccc(F)cc1 | -11.5% (inactive)
22 | CC1=CC(C)(C)NC(=S)N1NC(=O)c1ccccc1Cl | 35.1% (active)
23 | COc1cccc(NC(=O)C2C(c3ccccc3)C2(Cl)Cl)c1 (stereo not drawn) | -7.1% (inactive)
24 | COc1ccc(-n2ccn(CC(=O)Nc3ccc(C)c(C)c3)c(=O)c2=O)cc1OC | 6.27% (inactive)

Row | Structure (SMILES) | potentiation
25 | CC(C)CCC(C)NC(=O)c1ccc2nccnc2c1 (stereo not drawn) | 36.8% (active)
26 | COCc1c(C(=O)N/N=C/C2CC=CCC2)nnn1-c1nonc1N (stereo not drawn) | 5.51% (inactive)
27 | CCc1ccc(NS(=O)(=O)c2ccc3[nH]cc(C(=O)NCCc4cccc(C)c4)c(=O)c3c2)cc1 | -7.11% (inactive)
28 | CCn1c2ccccc2c2cc(CN3CCN(Cc4cccc(Cl)c4)CC3)ccc21 | -11.2% (inactive)
29 | COc1ccc(CNC(=O)C2CC(c3ccc(C(F)(F)F)cc3)=NO2)cc1 (stereo not drawn) | 11.9% (inactive)
30 | Cc1ccc(SCC2=NNC(=O)C2)cc1 | 31.9% (active)
31 | COc1ccc(NC(C)=O)cc1NC(=O)CN1CCN(c2ccc(F)cc2)CC1 | -0.119% (inactive)
32 | O=C(NCc1cc(F)cc(C(F)(F)F)c1)C1CCC(=O)N(C2CCCC2)C1 (stereo not drawn) | 39% (active)
33 | CCN(CC(=O)NCCc1ccccc1)S(=O)(=O)c1ccccc1 | 13.4% (inactive)
34 | O=C(COC(=O)c1ccc(NS(=O)(=O)c2cccs2)cc1O)Nc1ccc(F)cc1 | 35.7% (active)
35 | O=C(NCCc1ccc(F)cc1)c1ccc2nccnc2c1 | 1.21% (inactive)
36 | O=C(COc1ccc(Cl)cc1)N1CCN(S(=O)(=O)c2ccc(Cl)cc2)CC1 | -3.15% (inactive)
37 | Cc1nc2ccccc2n1CC(=O)N/N=C/c1cccs1 | 0.665% (inactive)
38 | CN(C)CCCn1c(-c2ccc(Cl)cc2)csc1=Nc1ccccc1 | -16.7% (inactive)
39 | CCOC(=O)c1cn[nH]c1NC(=S)Nc1ccccc1 | 3.61% (inactive)
40 | Cn1c(=O)[nH]c(=O)c2c1nc(NCCc1ccccc1)n2Cc1ccc(F)cc1 | -10.3% (inactive)
41 | COc1cc(CNC(=O)c2cc3n(n2)CCCN(Cc2cccc(F)c2)C3=O)cc(OC)c1OC | 7.44% (inactive)
42 | CCOc1ccc(CCNC(=O)c2csc3c2CCCCC3)cc1 | -0.665% (inactive)
43 | COc1ccccc1N1CCN(c2ncnc3onc(-c4ccc(F)cc4)c23)CC1 | -4.24% (inactive)
44 | CCn1c(CN2CCC(C)CC2)nc2cc(NC(=O)c3ccccc3[N+](=O)[O-])ccc21 | -38.3% (inactive)
45 | CCCSc1ncc(Cl)c(C(=O)Nc2c(C(=O)Nc3ccccc3)oc3ccccc23)n1 | 9.52% (inactive)
46 | Cc1cc(C)c2oc(-c3cccc(NC(=O)c4cccc(F)c4)c3C)nc2c1 | -6.15% (inactive)
47 | Cn1c(=O)[nH]c(=O)c2c1nc(N1CCN(C(c3ccccc3)c3ccccc3)CC1)n2CCO | 3.98% (inactive)
48 | Cc1ccc(C(=O)CSc2nc3ccccc3c(=O)n2N)o1 | 2.64% (inactive)

Row | Structure (SMILES) | potentiation
49 | NC(=O)c1sc2nc3c(c(-c4ccccc4)c2c1N)CCC3 | 37.2% (active)
50 | Cc1ccc(S(=O)(=O)NCCC(=O)Nc2cccc(S(N)(=O)=O)c2)cc1C | -4.48% (inactive)
51 | CC1CCN(c2nc3c(c(=O)[nH]c(=O)n3C)n2CCCc2ccccc2)CC1 | 45% (active)
52 | COc1ccc(Cn2ccnc2SCC(=O)Nc2ccc3c(c2)OCO3)cc1 | 1.53% (inactive)
53 | CCOC(=O)C1CCN(Cc2nnc(-c3cccc(Br)c3)o2)CC1 | -5.55% (inactive)
54 | COc1cccc(NC(=O)C2c3cc(OC)c(OC)cc3C(=O)N(C)C2c2cccnc2)c1 (stereo not drawn) | 30.1% (active)
55 | Cc1cccc(C(CC(=O)NCC2(c3ccccc3)CCCC2)c2ccccc2)c1O (stereo not drawn) | 8.89% (inactive)
56 | CC1=CC(C)(C)NC(=S)N1c1ccccc1 | -0.583% (inactive)
57 | COc1cc(Cl)c(C)cc1NC(=O)CN1CCCCCC1 | -1.62% (inactive)
58 | Cc1ccccc1-c1nc(SCC(=O)N(C)c2ccccc2)c2c(=O)n(C)c(=O)n(C)c2n1 | -12.5% (inactive)
59 | Cn1c(=O)[nH]c(=O)c2c1nc(NCCCn1ccnc1)n2Cc1cccc(Br)c1 | 40% (active)
60 | Cc1cccc(Cn2c(=O)n(CCC(=O)NCCc3ccc(Cl)cc3)c(=O)c3sccc32)c1 | 13% (inactive)
61 | COc1cccc(Cn2c(SCc3ccc(C(=O)N4CCCCC4)cc3)nc3ccncc32)c1 | 0.981% (inactive)
62 | COc1ccccc1N1CCN(C(=O)c2cc(-c3ccc(Cl)c(Cl)c3)on2)CC1 | 69.4% (active)
63 | CN(c1ccc(C(=O)NCc2ccccn2)cc1)S(C)(=O)=O | 42.4% (active)
64 | COc1ccc(S(=O)(=O)c2cn(C)c3cc(N4CCCCC4)c(F)cc3c2=O)cc1 | -4.51% (inactive)
65 | COc1ccc(Cl)cc1-n1c(C)cc(C(=O)OCC(=O)N2CC(=O)Nc3ccccc32)c1C | -19.1% (inactive)
66 | O=C(NCCCN1CCCC1=O)c1ccc(S(=O)(=O)Nc2ccccc2)cc1 | 3.61% (inactive)
67 | CCOC(=O)N1CCC(NC(=O)c2cnn(-c3cccc(C)c3)c2C2CCN(C(=O)OC(C)(C)C)CC2)CC1 | -9.08% (inactive)
68 | CC(=O)NS(=O)(=O)c1ccccc1 | 10.6% (inactive)
69 | CCOC(=O)c1ccc(N2C(=O)c3n[nH]c(-c4ccco4)c3C2c2ccc(O)cc2)cc1 (stereo not drawn) | -20% (inactive)
70 | COc1cccc(CNC(=O)CCC(=O)N2CC3CCCN3c3ccccc32)c1 (stereo not drawn) | -3.32% (inactive)
71 | FC(F)Oc1ccccc1C1CC(c2ccc(Br)s2)Nc2ncnn21 (stereo not drawn) | 31.8% (active)
72 | Nc1nc(NCCCN2CCOCC2)nc(Nc2ccccc2)c1[N+](=O)[O-] | -1.17% (inactive)

Row | Structure (SMILES) | potentiation
73 | Cc1c(Cl)cccc1NC(=O)Nc1ccc(C(=O)N2CCCC2)cc1 | -6.53% (inactive)
74 | O=C(COc1ccc(Cl)cc1)N1CCN(c2cccc(C(F)(F)F)c2)CC1 | 35.5% (active)
75 | Cc1cc(C)n(S(=O)(=O)c2cccc([N+](=O)[O-])c2)n1 | 2.11% (inactive)
76 | CCc1ccc(NC(=O)c2nn(-c3ccc(C)cc3)c(=O)n(C)c2=O)cc1 | 11.1% (inactive)
77 | Cc1ccc(NC(=O)c2nc(S(=O)(=O)Cc3cccc(C)c3)ncc2Cl)cc1 | -4.73% (inactive)
78 | Cc1ccc(-c2cn(S(=O)(=O)c3cccc([N+](=O)[O-])c3)nc2N)cc1 | 30.3% (active)
79 | COc1ccc(-c2cn3nc(N4CCCC(C(=O)NCCCOC(C)C)C4)sc3n2)cc1 (stereo not drawn) | -3.35% (inactive)
80 | COc1ccc(-c2nc(S(=O)(=O)c3ccccc3)c(N3CCCCC3)o2)cc1 | -5.46% (inactive)
81 | O=C(Cn1cc(SCc2cccc(Cl)c2)c2ccccc21)N1CCCCC1 | 1.4% (inactive)
82 | COc1ccccc1-c1cc(C(=O)N2CCCCC2)no1 | -22.4% (inactive)
83 | COc1ccccc1CNCc1ccc(C(=O)O)s1 | 6.15% (inactive)
84 | CCOc1ccc(NC(=S)N2CCC(N(C)CC3CCCO3)CC2)cc1 (stereo not drawn) | -4.46% (inactive)
85 | O=C(CCS(=O)(=O)c1ccccc1)N(Cc1cccnc1)c1nc2c(F)cccc2s1 | -2.05% (inactive)
86 | CCc1cc2c(=O)n(-c3ccccc3)c(SCC(=O)O)nc2s1 | -3.23% (inactive)
87 | N#Cc1ccc(-c2cccs2)nc1SCc1ccc(Br)cc1 | -0.921% (inactive)
88 | O=C(NCc1ccccn1)c1c(O)c2c([nH]c1=O)CCCC2 | 4.39% (inactive)
89 | CCOc1cc2c(cc1OCC)C(C(=O)O)C(c1ccc(OC)c(O)c1)N(C)C2=O (stereo not drawn) | -25.6% (inactive)
90 | CCN(CC)S(=O)(=O)c1ccc2c(c1)N(CC(=O)NCc1ccccc1)C(=O)CS2 | -1.87% (inactive)
91 | COc1cccc(-n2cc(C(=O)NCc3cccc(Cl)c3)c3ccccc3c2=O)c1 | 3.92% (inactive)
92 | Cc1cccc(OCCCC(=O)Nc2ccc(S(=O)(=O)N3CCCC3)cc2)c1 | 9.5% (inactive)
93 | COc1ccccc1NC(=O)C1=C(C)Nc2ncnn2C1c1sccc1C (stereo not drawn) | 14.1% (inactive)
